Test results taken from PubChem BioAssay AID1159580 (chemical genetic matrix, 2015).
In all, about 5,500 compounds went through this assay and about 2,000 (36%) were called active. About 18% were inconclusive and are not listed. No stated cut-off is given here; in the data, active means normalized growth mostly below about 0.91 (no sharp cut-off); inconclusive means no clear call, values can overlap the other calls; inactive means mostly above about 0.92. The list shows a part of the results.

Assay: chemical genetic growth profiling, strain panel (AID 1159580);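 further: tested at 20 µM; growth read once vehicle control cultures reached saturation at 30 °C; 1 = growth at the plate median or of vehicle wells; lower values mean less growth of the strain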
Conditions: S. cerevisiae deletion strains, growth OD

Measured: normalized growth

CP(=O)(O)CCCN
inactive: locus YAL040C, strain CLN3, active compounds read low 1 | locus YCL061C, strain MRC1 (second series), active compounds read low 1 | locus YDR150W, strain NUM1, active compounds read low 0.983 | locus YER002W, strain NOP16, active compounds read low 0.994 | locus YNL153C, strain GIM3, active compounds read low 0.99 | locus YNL175C, strain NOP13, active compounds read low 0.996 | locus YNL197C, strain WHI3, active compounds read low 1.02 | locus YNL224C, strain SQS1, active compounds read low 0.98 | locus YOR083W, strain WHI5 (second series), active compounds read low 1.01 | locus YPL241C, strain CIN2, active compounds read low 0.989

NCCCC(O)(P(=O)(O)O)P(=O)(O)O
active: locus YPL051W, strain arl3, active compounds read low 0.899
inactive: locus YAL021C, strain ccr4, active compounds read low 0.993 | locus YAL026C, strain drs2, active compounds read low 0.983 | locus YAL030W, strain snc1, active compounds read low 0.993 | locus YBL061C, strain skt5, active compounds read low 0.978 | locus YBR009C, strain hhf1, active compounds read low 0.988 | locus YBR023C, strain chs3, active compounds read low 0.992 | locus YBR171W, strain sec66, active compounds read low 0.953 | locus YBR231C, strain swc5, active compounds read low 0.977 | locus YBR279W, strain paf1, active compounds read low 0.981 | locus YCL011C, strain gbp2, active compounds read low 0.997 | locus YCL016C, strain dcc1, active compounds read low 0.984 | locus YCL061C, strain MRC1, active compounds read low 0.976 | locus YCL069W, strain vba3, active compounds read low 0.991 | locus YCR088W, strain abp1, active compounds read low 0.972 | locus YDL005C, strain med2, active compounds read low 0.99 | locus YDL040C, strain nat1, active compounds read low 0.989 | locus YDR001C, strain nth1, active compounds read low 0.983 | locus YDR069C, strain doa4, active compounds read low 1 | locus YDR137W, strain rgp1, active compounds read low 1 | locus YDR159W, strain sac3, active compounds read low 1 | locus YDR195W, strain ref2 0.943 | locus YDR297W, strain sur2, active compounds read low 0.991 | locus YDR334W, strain swr1, active compounds read low 0.967 | locus YDR335W, strain msn5, active compounds read low 0.99 | locus YDR392W, strain spt3, active compounds read low 0.964 | locus YEL003W, strain gim4, active compounds read low 0.989 | locus YEL037C, strain rad23, active compounds read low 0.978 | locus YEL061C, strain CIN8 (second series), active compounds read low 0.973 | locus YER015W, strain faa2, active compounds read low 0.987 | locus YER016W, strain bim1, active compounds read low 0.984 | locus YER111C, strain swi4, active compounds read low 0.978 | locus YER155C, strain BEM2 (second series), active compounds read low 0.968 | locus YFR010W, strain ubp6, active compounds read low 0.968 | locus YGL167C, strain pmr1, active compounds read low 0.98 | locus YGL173C, strain kem1, active compounds read low 0.959 | locus YGL227W, strain vid30, active compounds read low 0.97 | locus YGL240W, strain doc1, active compounds read low 0.995 | locus YGL253W, strain hxk2, active compounds read low 0.977 | locus YHR013C, strain ard1, active compounds read low 0.97 | locus YHR027C, strain rpn1, active compounds read low 0.983 | locus YHR030C, strain SLT2, active compounds read low 0.979 | locus YHR079C, strain IRE1, active compounds read low 0.968 | locus YHR142W, strain chs7, active compounds read low 0.972 | locus YJL092W, strain hpr5, active compounds read low 0.972 | locus YJL095W, strain BCK1 (second series), active compounds read low 0.985 | locus YJL095W, strain BCK1, active compounds read low 1 | locus YJL115W, strain asf1, active compounds read low 0.976 | locus YJL129C, strain trk1, active compounds read low 0.964 | locus YJL154C, strain vps35, active compounds read low 0.974 | locus YJL164C, strain tpk1, active compounds read low 0.996 | locus YJL166W, strain qcr8, active compounds read low 1 | locus YJL187C, strain SWE1, active compounds read low 0.991 | locus YJR066W, strain TOR1, active compounds read low 0.952 | locus YKL160W, strain elf1, active compounds read low 0.99 | locus YKR026C, strain gcn3, active compounds read low 0.98 | locus YKR091W, strain srl3, active compounds read low 0.981 | locus YLL001W, strain dnm1, active compounds read low 0.987 | locus YLL026W, active compounds read low 0.995 | locus YLL041C, strain sdh2, active compounds read low 1.01 | locus YLR027C, strain aat2, active compounds read low 1 | locus YLR113W, strain HOG1, active compounds read low 1 | locus YLR221C, strain rsa3, active compounds read low 0.99 | locus YLR258W, strain gsy2, active compounds read low 0.998 | locus YLR262C, strain YPT6 (second series), active compounds read low 0.973 | locus YLR320W, strain mms22, active compounds read low 0.987 | locus YLR342W, strain FKS1, active compounds read low 0.978 | locus YLR357W, strain rsc2, active compounds read low 0.975 | locus YLR370C, strain arc18, active compounds read low 0.976 | locus YLR384C, strain iki3, active compounds read low 0.978 | locus YML120C, strain ndi1, active compounds read low 0.989 | locus YMR058W, strain fet3, active compounds read low 0.977 | locus YMR125W, strain sto1, active compounds read low 0.978 | locus YMR129W, active compounds read low 0.99 | locus YMR205C, strain PFK2, active compounds read low 0.996 | locus YMR231W, strain pep5, active compounds read low 0.962 | locus YNL071W, strain lat1, active compounds read low 0.985 | locus YNL183C, strain NPR1, active compounds read low 0.978 | locus YNL209W, strain ssb2, active compounds read low 0.982 | locus YNL248C, strain rpa49, active compounds read low 0.985 | locus YNL322C, strain KRE1 (second series), active compounds read low 0.98 | locus YNR049C, strain mso1, active compounds read low 0.987 | locus YOR001W, strain rrp6, active compounds read low 0.983 | locus YOR070C, strain gyp1, active compounds read low 0.972 | locus YOR080W, strain dia2, active compounds read low 0.979 | locus YOR083W, strain WHI5, active compounds read low 0.99 | locus YOR106W, strain vam3, active compounds read low 0.956 | locus YOR231W, strain MKK1, active compounds read low 0.989 | locus YOR265W, strain rbl2, active compounds read low 0.995 | locus YOR270C, strain vph1, active compounds read low 0.965 | locus YOR290C, strain snf2, active compounds read low 0.98 | locus YPL078C, strain atp4, active compounds read low 0.976 | locus YPL106C, strain sse1, active compounds read low 0.983 | locus YPL240C, strain hsp82, active compounds read low 0.992 | locus YPL256C, strain CLN2, active compounds read low 0.973
